Measurements reported in the OligoGym collection.

Target: LCN1
Test: pooled miR-30 sensor sort-seq; sequence = guide strand
Settings: shRNA
Further: reference of the scale not given here.

Sequence	sensor-assay potency score (higher = more potent)
ATGCTCTCCGTGCTGAGTCCGC	-1.5
TCCTGAATCTCCTCGTCTGAGG	-2.03
TTGTTCTTGGGGTCTCTGCCCA	-0.515
TGACACATCCTGAATCTCCTCG	1.02
ATTCATCTCAGGGAACTCCCTG	-0.0672
TCTCCGTGCTGAGTCCGCGGGC	-0.925
TTCATCTCAGGGAACTCCCTGT	0.622

Target: LECT2
Test: as above
Settings: shRNA

Sequence	sensor-assay potency score (higher = more potent)
TTGTATGCCAGGATAAACTTTC	-0.895
ATTATTGATAGCATTCTTGTTT	-0.52
TATGCCAGGATAAACTTTCTGC	-0.251
TATTCGAACACCATTATTGATA	-1.28
TTTGAGCAGAGTACTGTCCACA	-0.808
ATGTAGAACATTTTGACACAAA	-1.54
TTGACACAAAAACCTCTTCCAG	-1.04
TTCCAGATATTCGAACACCATT	-1.45
TAATGTAGAACATTTTGACACA	-0.673
TTATTGATAGCATTCTTGTTTT	-1.1
ATTGATAGCATTCTTGTTTTGA	-0.317
TCTCATTGGAAGACTTGCCAGC	-0.403

Target: LEFTY1
Test: as above
Settings: shRNA

Sequence	sensor-assay potency score (higher = more potent)
TGACCAGCTCCTCCATGTCGGC	-1.7
TCTTTGAGCTGCAGCTGCCGCA	-1.36
TATCTCCACATGTAAGTGCTTA	-0.789
TCCAACGCCAGGAACCTGCCGG	-1.04
TTAGGTGAGGTAACTTGTCAGA	-0.87
TTACAAAGTCTTTATTATCTGG	-0.428
TCCATAGTCCCCAAGGTCCAGG	-1.98
TCATAAGCCAGGAAGCCCGGGG	-0.504
TTTGAGCTGCAGCTGCCGCAGC	-0.825
TAGTCCCCAAGGTCCAGGGTGT	-1.02
TTCTCGGCCCACTTCATCCCCT	-1.23
TAAACAATGACACATTGGGCTT	-1

Target: LEKR1
Test: as above
Settings: shRNA

Sequence	sensor-assay potency score (higher = more potent)
TTGCTTTTCTTTCACAGTCAGC	-1.35
TTTAAGAGTGGTCACTTCCTGC	-0.157
TTCTCTACGCACTGTCTCCTGA	-0.0391
TTGCAATTTTGTTTCTTCCTTA	0.537
TTGCTCTTCAAATTCAACCAAG	-1.09
TTAGATCTCTTGTAGCGCCTGT	0.858
TTTCACAGTCAGCTCTTCCTGT	0.514
TATACTTTTGGATTACATCTTG	-0.0779
TTAGATTCTTCAGTGTACCGAG	0.595
